Compounds without any hit were thinned out: in the full panel of roughly 83,000, 20% have a hit.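 In brief: 96-well plates, 48 h treatment, single concentration, percent growth endpoint.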 A number with no mark means an inactive call. Active and inactive are the calls of the source. Rule for the calls: active = growth percent below 10; inactive = the rest.
Each compound was assayed on HL-60(TB) leukemia (assay: NCI-60 one-dose screen, 48 h (100 = growth as untreated, 0 = no growth, -100 = all killed)). Settings: 10 µM unless noted.

SMILES | growth
Cc1ccc(N2C(=O)CCC2=O)cc1 | 104%
CN(C)N1C(=O)c2c(Cl)c(Cl)c(Cl)c(Cl)c2C1=O | 95.8%
COc1ccc(NC(=O)CSc2nnc(-c3cc(-c4ccc(S(N)(=O)=O)cc4)nc4ccccc34)n2-c2ccccc2)cc1 | 65.1%
O=c1n(CC2CO2)c(=O)n(CC2CO2)n1CC1CO1 (stereo not given) | 7.91% (active)
O=[N+]([O-])c1ccc(N/N=C/c2ccccc2O)nc1 | 0.837% (active)
Cn1cnc([N+](=O)[O-])c1/C=C1\Oc2ccc(Cl)cc2C1=O | 60%
C#CC(C)(O)[C@@H]1C[C@H](CC(=O)O)C1(C)C (stereo not given in full) | 113%
CN(C)c1ccc(Cc2cc(-c3ccccc3)nn(C/C(=N/O)c3ccccc3)c2=O)cc1 | 54.3%
CCOC(=O)/C(C#N)=C(/C)C1CC1 | 110%
Cc1ccc(N(CC(=O)Nc2ccc(S(=O)(=O)N3CCC(N4CCCC4)CC3)cc2)S(=O)(=O)c2ccc(Cl)cc2)cc1 | -51.5% (active)
N#CC1=C(N)Oc2c(sc3c(F)cccc23)C1c1ccc(Cl)cc1 (stereo not given) | -6.14% (active)
COc1ccc(-n2[nH]c3c(cnc4ccccc43)c2=O)cc1 | 97.3%
Cc1nc(-c2ccccc2)sc1CC#N | 93.9%
CCCOc1ccc(/C=N/Nc2cc(C)nc3ccc(Br)cc23)cc1 | 55.3%
COc1cc(/C=N/Nc2ccccc2F)cc(OC)c1OC | 90.1%
CC(C)(C)CC(C)(C)Nc1c(-c2ccc(-c3ccccc3)cc2)nc2cnccn12 | 92.9%
Cc1n(Cc2ccc3ccccc3n2)cc[n+]1Cc1ccc2ccccc2n1 | 34.2%
COC(=O)[C@H](C)NC(=O)[C@@H]1CCCN1C(=O)CNC(=O)[C@H](C)N | 104%
CCCCC1(O)CCCCC1 | 99.1%
CCCN1CCN(c2ccc3nc(-c4ccc5nc(-c6ccc(OCC)c(OCC)c6)[nH]c5c4)[nH]c3c2)CC1 | -23.1% (active)

SMILES | growth
COc1cc(C2CC(c3ccc(C)cc3)=NN2C(C)=O)ccc1Oc1ccnc2cc(Cl)ccc12 (stereo not given) | 100%
O=[N+]([O-])c1cccc([I+]c2ccccc2)c1 | 37.9%
CC/C=C\C[C@H](O)C/C=C1/C(=O)C=C[C@@H]1C/C=C\CCCC(=O)NC | -27.2% (active)
CN1CCN(Cc2cc(NC(=O)c3cccc(C#Cc4cccc5[nH]nc(N)c45)c3)cc(C(F)(F)F)c2)CC1 | 0.0221% (active)
COc1ccccc1N1CCN(CCCOc2ccc(C(=O)/C=C3/C(=O)Nc4ccccc43)cc2)CC1 | 52.8%
COc1ccc(C(=O)/C=C/c2ccc(OCc3ccccc3)c(OC)c2)cc1OC | 48.8%
FCOC(C(F)(F)F)C(F)(F)F | 96.1%
O=C(CCl)N(c1ccccc1)c1ccccc1 | 101%
CC(C)CSc1nc(Nc2ccccc2)c(C#N)c(-c2ccc(F)cc2)n1 | 73.4%
CC(Cc1cccc(C(F)(F)F)c1)NCCOC(=O)c1ccccc1 (stereo not given) | 102%
Fc1ccc(Oc2ccc(Nc3ncnc4onc(-c5ccccc5)c34)cc2)cc1 | 86.9%
Cc1nc(Sc2nc3ccc([N+](=O)[O-])cc3s2)sc1C | -41.7% (active)
Cc1ccc(/C=C2/C(=O)Nc3cc(Cl)c(-c4csc(N)n4)cc32)cc1 | 22.2%
CC1(c2ccccc2)OC1C(=O)O (stereo not given) | 103%
O=C1Nc2ccccc2/C1=C\c1c[nH]c2ccc(Br)cc12 | 73.1%
COc1ccc(-c2cn(Cc3cc4ccccc4s3)nn2)cc1OCCN1CCCCC1 | 77%
C=CC(C)(C)n1cc(C2=C(O)C(=O)C(c3cn(C(C)(C)C=C)c4ccccc34)=C(O)C2=O)c2ccccc21 | 69.4%
CCCCCCCCCCOC(C)=O | 107%
O=C(Nc1cccc2[nH]c(C(F)(F)F)nc12)c1ccc(Br)cc1F | 22.4%
Cc1ccc(-c2cc(-c3ccccc3)n(-c3ccccc3)n2)cc1 | 98.5%

From PubChem BioAssay (NCI)
